Measurements: PubChem BioAssay AID1626 (SRMLSC, 2009)
The campaign covered roughly 220,000 compounds. About 2,000 (0.91%) were called active. Inconclusive results (about 2%) are left out. Rule as the data show it: inconclusive = inhibition above about 80% without an active follow-up result; inactive = below that; test concentration not stated here. These entries were drawn from the full list. Measured potencies and affinities stand elsewhere.

assay: M. tuberculosis H37Rv growth inhibitors, H37Rv strain (AID 1626); details: hits give high values, concentration not given here;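 also: bacteria incubated seven days before Alamar blue readout; 0% = bacteria only wells and 100% = bacteria with antibiotic wells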

| SMILES | inhibition |
| --- | --- |
| CCC1CSC(Nc2ccc(C(=O)/C=C/c3ccc(OC)c(OC)c3)cc2)=N1 (stereo unspecified) | 44.8% (inactive) |
| CCCc1cc(=O)[nH]c(SCc2ccc(F)cc2)n1 | -1.85% (inactive) |
| COc1cccc(NC(=O)N2CCCc3ccccc32)c1 | 15% (inactive) |
| COc1cccc2sc(N(CCCN(C)C)C(=O)COc3ccc(Cl)cc3)nc12 | -2.48% (inactive) |
| COc1cccc2sc(N(CCCN(C)C)C(=O)c3sc4ccccc4c3Cl)nc12 | 1.6% (inactive) |
| Cc1cccc(C(=O)Nc2ccccc2C(=O)OCC(=O)Nc2ccc(C#N)cc2)c1 | 45% (inactive) |
| CCNC(=O)COC(=O)CNC(=O)c1cc(Cl)cc([N+](=O)[O-])c1 | -10% (inactive) |
| O=C(Oc1ccc(Cl)c2cccnc12)N1CCCCC1 | 4.79% (inactive) |
| CN(C)C(=O)Oc1ccc(Cl)c2cccnc12 | -4.68% (inactive) |
| CCCC(=O)Nc1ccc(NC(=O)c2ccccc2Cl)nc1 | 7.45% (inactive) |
| O=C(N/N=C/C=C\c1ccc([N+](=O)[O-])cc1)c1cccnc1 | -15.7% (inactive) |
| O=C1/C(=C/c2cccnc2)Oc2cc(OS(=O)(=O)c3ccc(Cl)cc3)ccc21 | 13.6% (inactive) |
| O=C1/C(=C/c2ccncc2)Oc2cc(OS(=O)(=O)c3ccccc3)ccc21 | 21.6% (inactive) |
| CS(=O)(=O)Oc1ccc2c(c1)O/C(=C\c1cccnc1)C2=O | -6.08% (inactive) |
| Cc1ccc(S(=O)(=O)Oc2ccc3c(c2)O/C(=C\c2cccnc2)C3=O)cc1 | -0.74% (inactive) |
| Cc1ccc2[nH]cc(C(=O)CN3CCOCC3)c2c1 | -4.26% (inactive) |
| COc1ccc(C2C3=C(CCCC3=O)Nc3n[nH]c(C)c32)cc1OC (stereo unspecified) | -5.11% (inactive) |
| CCOC(=O)CSc1nnc(CNc2cccc(Cl)c2)n1-c1ccccc1 | 5.48% (inactive) |
| N#Cc1nc(-c2ccc(OCc3ccccc3)cc2)oc1NCCCn1ccnc1 | 4.85% (inactive) |
| N#Cc1nc(-c2ccc(OCc3ccc(Cl)cc3)cc2)oc1NCCCn1ccnc1 | -1.04% (inactive) |
| Cc1cccc(C)c1Nc1nnc(SCc2cn3cccc(C)c3n2)s1 | -7.42% (inactive) |
| COc1ccc(-c2cc(=Nc3ccccc3)c3cc(C)ccc3o2)cc1 | 17.7% (inactive) |
| COc1ccc(-c2cc(=Nc3ccc(C)cc3)c3ccccc3o2)cc1 | 12.8% (inactive) |
| O=C(CNC(=O)c1ccco1)Nc1ccc(S(=O)(=O)N2CCCC2)cc1 | -5.82% (inactive) |

| SMILES | inhibition |
| --- | --- |
| Cc1ccc2nc(N(CCCN(C)C)C(=O)CCc3ccccc3)sc2c1 | 9.45% (inactive) |
| CN(C)CCCN(C(=O)CCc1ccccc1)c1nc2ccc(F)cc2s1 | 7.03% (inactive) |
| O=C1NC(c2ccccc2)=NC1(NS(=O)(=O)c1ccc(Cl)cc1)C(F)(F)F (stereo unspecified) | 7.08% (inactive) |
| COc1ccc(OC)c(C(=O)c2coc3ccc(O)cc23)c1 | -1.33% (inactive) |
| O=C(c1ccc(Cl)cc1)c1coc2ccc(O)cc12 | -6.06% (inactive) |
| O=C(c1cccs1)c1coc2ccc(O)cc12 | 51% (inactive) |
| O=C(c1coc2ccc(O)c(CN3CCOCC3)c12)C1CC1 | 4.13% (inactive) |
| CN1CC(=O)N(CC(=O)Nc2ccc(F)cc2)c2ccccc2C1=O | -5.02% (inactive) |
| COc1ccc(C(=O)Nn2c(CCC(=O)O)ccc2-c2ccc(C)cc2)cc1OC | -3.08% (inactive) |
| Cc1cccc(N2CCN(C(=O)N3CCOCC3)CC2)c1C | -3.5% (inactive) |
| Cc1nn(C)c(C(=O)NNC(=S)NC2CCCCC2)c1Br | 10.2% (inactive) |
| Cc1ccc(NC(=O)COC(=O)CCNS(=O)(=O)c2ccc(C)c(C)c2)cc1 | -0.05% (inactive) |
| CCN(CC)c1ccc(/C=C(/C#N)c2nc3ccc(C)cc3[nH]2)c(OC(C)C)c1 | 16.2% (inactive) |
| CCCOc1cc(N(CC)CC)ccc1/C=C(/C#N)c1nc2ccc(C)cc2[nH]1 | 61.6% (inactive) |
| FC(F)(F)c1ccc(CN2C[C@@H]3C(c4ccccc4)C4(c5cccnc5)CC3(C4)[C@H]2c2ccccc2)cc1 (stereo partly specified) | 20.3% (inactive) |
| COc1ccccc1S(=O)(=O)CC(O)COc1ccc(C#N)cc1 (stereo unspecified) | -1.05% (inactive) |
| Cc1nccn1CC(=O)N/N=C/c1c[nH]c2ccccc12 | 3.79% (inactive) |
| COC(=O)c1ccc(OC(=O)CCN2c3ccccc3Sc3ccccc32)cc1 | 1.13% (inactive) |
| O=C(CCN1c2ccccc2Sc2ccccc21)Oc1ccccc1 | 22.8% (inactive) |
| CSCCC(NC(=O)c1ccccc1)c1nc(-c2ccccc2)no1 (stereo unspecified) | 2.56% (inactive) |
| CCOc1cc(Br)ccc1S(=O)(=O)N1CCC(C(N)=O)CC1 | -1.13% (inactive) |
| Cc1cccc(N=Nc2c(C)c(C#N)c(O)[nH]c2=O)c1 | -1.05% (inactive) |
| CCOC(=O)c1ccc(N=Nc2c(C)c(C#N)c(O)[nH]c2=O)cc1 | 86.6% (inactive) |
| Cc1ccc(C)c2[nH]c(=O)c(CN(CC3CCCO3)C(=S)NCc3ccco3)cc12 (stereo unspecified) | 1.36% (inactive) |

| SMILES | inhibition |
| --- | --- |
| c1ccc(COc2ccc(CNn3cnnc3)cc2)cc1 | -2.39% (inactive) |
| COc1cccc(-c2nc(Oc3cccc(C)c3C)c3ccccc3n2)c1O | -7.68% (inactive) |
| Cc1nc(SCC(=O)NCc2ccccc2)c2oc3ccccc3c2n1 | -1.12% (inactive) |
| CCOC(=O)N1C2=NC(C(=O)OC)=C(C(=O)OC)[C@@H]3N(Cc4ccccc4)c4ccccc4[C@]23C[C@H]1C(=O)OC | -6.13% (inactive) |
| CN1CCN(c2ccc(C(=O)c3ccc(F)cc3)cc2)CC1 | 1.19% (inactive) |
| O=C(c1cn(-c2ccc(Cl)c(Cl)c2)nn1)C1CC1 | 12.8% (inactive) |
| Cc1ccc(-n2cnnn2)cc1Cl | -4.47% (inactive) |
| Cc1ccc(C(=O)c2cn(-c3ccc(F)c(Cl)c3)nn2)cc1 | 0.59% (inactive) |
| Cc1c(-n2c(O)c(C3=c4ccccc4=NC3=O)sc2=O)c(=O)n(-c2ccccc2)n1C | 1.59% (inactive) |
| N/C(=N\OC(=O)c1cc(Cl)ccc1Cl)c1ccncc1 | -3.7% (inactive) |
| CS(=O)(=O)N(Cc1ccc(Cl)cc1)c1ccc(C(=O)N/N=C/c2cc3ccccc3nc2Cl)cc1 | -6.17% (inactive) |
| Cc1ccc(-n2nnnc2SCC(=O)Nc2sccc2C#N)cc1 | 0.42% (inactive) |
| O=C(CN1C(=O)CCC1=O)NCC12CC3CC(CC(C3)C1)C2 | 0.8% (inactive) |
| Cc1ccc(N/C=C(\C#N)c2ccc(OCCCF)cc2)cc1 | 7.98% (inactive) |
| Cc1nn(Cc2ccccc2Cl)c2sc(C(=O)NC(C)(C)C)cc12 | 7.48% (inactive) |
| CCNC(=O)c1c(C)nc2ccccn12 | -9.74% (inactive) |
| COc1ccc(NC(=O)c2c(Cl)nc3ccccn23)cc1 | -0.46% (inactive) |
| O=C(NCc1ccc2c(c1)OCO2)c1cnc2ccccn2c1=O | -8.83% (inactive) |
| CC(C)(C)c1ccc(C(=O)OCCNC(=O)c2c(Cl)nc3ccccn23)cc1 | -10.6% (inactive) |
| Cc1nc2ccccn2c1C(=O)NCc1cccnc1 | -10.5% (inactive) |
| CCC(CC)NC(=O)c1cc2c(C)nn(Cc3ccccc3Cl)c2s1 | -6.17% (inactive) |
| Cc1nc2ccccn2c1C(=O)N/N=C/c1ccc2c(c1)OCO2 | 1.58% (inactive) |
| COCCn1c(=O)[nH]c2cc(C(=O)NCC3CCCO3)ccc2c1=O (stereo unspecified) | -10.7% (inactive) |
| COc1cc(C2NC(=O)NC(C)=C2C(C)=O)ccc1O (stereo unspecified) | 5.67% (inactive) |

| SMILES | inhibition |
| --- | --- |
| COC(=O)c1ccccc1NC(=O)NCc1cccnc1 | 2.42% (inactive) |
| CCCC(C)C(=O)Nc1ccc(Cl)cc1Cl (stereo unspecified) | -6.12% (inactive) |
| Cc1ccc(NC(=O)CC(=O)NCCN2CCOCC2)cc1 | -6.87% (inactive) |
| CC(=O)c1ccc(OC(C)C)c(CSC(=N)N)c1 | -9.08% (inactive) |
| COc1ccccc1NS(=O)(=O)c1cccc(NC(=S)NCCN2CCOCC2)c1 | -2.29% (inactive) |
| c1ccc2c(Nc3ccc4c(c3)OCCO4)c3c(nc2c1)CCC3 | 21.9% (inactive) |
| Cc1ccc2nc3c(c(Nc4ccc5c(c4)OCCO5)c2c1)CCC3 | 59.8% (inactive) |
| CSc1snc(SCC(N)=O)c1C#N | -4.47% (inactive) |
| N#Cc1c(SCC(N)=O)nsc1SCc1ccc(Cl)cc1 | -0.48% (inactive) |
| C/C=C/C(=O)OCC(=O)Nc1cccc(Br)c1 | -3.94% (inactive) |
| COc1ccc(NC(=O)C(C)Sc2nnc3c4c(nc(-c5ccc(OC)cc5)n23)CC(C)(C)OC4)cc1 (stereo unspecified) | 4.37% (inactive) |
| CC(C)CNC(=S)N1CCN(Cc2ccc3c(c2)OCO3)CC1 | -8.68% (inactive) |
| CCOC(=O)c1ccc(NC(=O)CNC(=O)c2ccccc2)cc1 | 0.26% (inactive) |
| CCOC(=O)c1ccc(NC(=O)Nc2ccc(F)cc2)cc1 | -14.9% (inactive) |
| CCC1C(=O)N=C(SCC(=O)Nc2ccc(C(=O)OC)cc2)NC1=O (stereo unspecified) | 8.73% (inactive) |
| COc1ccc(NC(=O)c2cc3ccccc3o2)cc1 | 8.56% (inactive) |
| CCC1C(=O)N=C(SCC(=O)Nc2ccccc2)NC1=O (stereo unspecified) | -8% (inactive) |
| COc1ccccc1NC(=O)c1ccc(NC(=O)c2cc3c(s2)CCC3)cc1 | 0.63% (inactive) |
| CCC(=O)Nc1ccc(NC(=O)c2cc3ccccc3o2)cc1 | 8.98% (inactive) |
| Cc1ccc(NC(=O)c2cc3c(s2)CCCC3)cc1 | -5.85% (inactive) |
| COc1cccc(/C=N/NC(=O)CN(CCc2ccccc2)S(=O)(=O)c2ccc(NC(C)=O)cc2)c1 | 0.86% (inactive) |
| COc1ccc(/C=N/NC(=O)c2cccnc2)cc1CN1CCc2cc(OC)c(OC)cc2C1C (stereo unspecified) | 1.27% (inactive) |
| Cc1cc(C)n2nc(C(=O)OCC(=O)c3cc(C)n(CC4CCCO4)c3C)nc2n1 (stereo unspecified) | -11.1% (inactive) |
| CC(=O)c1ccc(NC(=O)N2C3CCC2CC(O)(c2cccnc2)C3)cc1 (stereo unspecified) | -0.55% (inactive) |
